This is a sample that favours compounds with a hit; in the whole collection about 10% have one here.
CCT modulator = modulators of cytosolic chaperonin (CCT/TRiC) activity; AID 651819; activity change, % (concentration not given with the values), hits read low; purified chaperonin ATPase assay, HTRF ADP detection, 30 min; hit rate 0.3% among 360,000; in the data active = activity change below about -30%
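First, chaperonin was dispensed at 40 nM or 20 nM final depending on batch activity. Next, compounds were pinned at 76 uM and ATP added at 10 uM. After 30 min at 37 °C, ADP detection reagents ran 30 min at ambient temperature.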
Mm-Cpn inhibitor = blocks the Methanococcus maripaludis chaperonin Mm-Cpn. purified Mm-Cpn ATPase, ADP Transcreener TR-FRET. Potency, µM (top dose mostly 76.9 µM), without a hit: top-dose activity, negative = inhibition, actives largely listed as inhibitors. hit rate 0.031% among 330,000. AID 504842; note: potency is the fitted concentration of half-maximal effect; nearly all actives have a fitted effect of over 80% in size
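Eu-cryptate anti-ADP/ADP-d2 competition gives a ratio inversely related to ADP. Enzyme at 25 nM was pre-exposed to compound for 10 min, then given 10 uM ATP for 30 min, 37°C throughout.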
G9a block = inhibitors of human histone lysine methyltransferase G9a. Q96KQ7. G9a H3K9 monomethylation, AlphaScreen, 2 h. Potency, µM (doses to about 102 µM), for the others: at the top dose activity, negative = inhibition, usual class: inhibitors. hit rate 8.8% among 350,000. AID 504332; note: potency is the fitted concentration of half-maximal effect; nearly all actives have a fitted effect of over 75% in size
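G9a (20 nM) was preincubated 15 min with compound, then reacted 2 h at room temperature with 500 nM biotin-H3K9 peptide and 20 µM SAM. Monomethyl-H3K9 detected by AlphaScreen using anti-H3K9me1 antibody.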
VDR inh = vitamin D3 receptor (human) inhibition | Potency, µM, inactives show max response, negative = inhibition, hits mostly inhibitors | AID 504847 | hit rate 0.93% among 400,000 | VDR-SRC2-3 peptide fluorescence polarization, 2 h; note: potency is the fitted concentration of half-maximal effect
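Two reagent solutions held at 4 deg C in the dark were dispensed, compounds pinned at 23 nl, and the mixture incubated 2 h at room temperature. Read-out: fluorescence polarization of VDR–SRC2-3 peptide binding.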
PLK1 PBD block = inhibitors of human PLK1 polo-box domain binding. AID 720504. Potency, µM, without a hit: max response, negative = inhibition, hits mostly inhibitors. Plk1 PBD binding of FITC phosphopeptide, fluorescence polarization. hit rate 2.8% among 360,000; note: potency is the fitted concentration of half-maximal effect; series mostly up to about 57 µM; nearly all actives have a fitted effect of over 65% in size
Target sequence (P53350 whole entry, looked up, the tested form may be a part): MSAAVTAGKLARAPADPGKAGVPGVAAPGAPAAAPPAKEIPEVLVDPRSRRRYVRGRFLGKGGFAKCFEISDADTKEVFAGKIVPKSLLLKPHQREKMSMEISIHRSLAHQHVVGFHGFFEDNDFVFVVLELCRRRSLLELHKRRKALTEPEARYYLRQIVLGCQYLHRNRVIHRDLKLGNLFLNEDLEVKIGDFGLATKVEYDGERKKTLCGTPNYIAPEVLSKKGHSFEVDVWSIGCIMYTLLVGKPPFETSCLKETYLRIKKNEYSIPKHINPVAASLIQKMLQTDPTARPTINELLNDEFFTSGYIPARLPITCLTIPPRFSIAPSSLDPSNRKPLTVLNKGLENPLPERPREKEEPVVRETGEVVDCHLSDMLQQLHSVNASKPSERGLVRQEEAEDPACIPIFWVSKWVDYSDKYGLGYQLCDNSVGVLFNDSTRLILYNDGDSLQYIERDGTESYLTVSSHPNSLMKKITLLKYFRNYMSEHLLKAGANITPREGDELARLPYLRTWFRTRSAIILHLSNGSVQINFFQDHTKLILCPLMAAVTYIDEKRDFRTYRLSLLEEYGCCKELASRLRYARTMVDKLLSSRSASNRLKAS
Sfp PPTase inh = Sfp phosphopantetheinyl transferase inhibition | hit rate 3.5% among 310,000 | AID 1490 | Q9F4F7 | Potency, µM, without a hit: largest response in the series, negative = inhibition, hits mostly inhibitors | Biochemical Sfp PPTase activity, qHTS;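 note: the enzyme is Sfp with the accession as filed and its product quenches rhodamine fluorescence; potency is the fitted concentration of half-maximal effect; 0% = enzyme reaction without inhibitor and -100% = no enzyme wells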
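Fluorescence-quenching assay with 15 nM Sfp, 5 uM rhodamine-CoA and 12.5 uM BHQ-2-labelled ybbR peptide in pH 7.6 Hepes/MgCl2 buffer. Enzyme was pre-incubated with compound for 15 min at room temperature. Rate was taken from the 30-min fluorescence change (525/598 nm).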
Active calls of the source: *; ? = inconclusive; . = no result shown; [ ] = remark or other dose. Unless noted, calls come from the whole dose curve; as a rule, active = well fitted curve in the direction sought with a large enough effect; inconclusive = small, poorly fitted or top-dose-only effect, or another doubt; inactive = no such curve, though single readings can be large; an effect the other way counts as inactive or inconclusive. Unless noted, % is set by controls: 0 for no effect and ±100 for the full control effect.

SMILES | CCT modulator | Mm-Cpn inhibitor | G9a block | VDR inh | PLK1 PBD block | Sfp PPTase inh
O=C(/C=C/c1ccco1)Nc1ccc(N2CCCC2)cc1 | 0 | -3% | 0.89µM* | 6% | -4% | 1%
O=C(NNC(=S)Nc1ccccc1)NNC(=S)Nc1ccccc1 | -2 | -1% | 14µM* | -7% | -12% | 7%
Cc1ccc(CCNC(=O)C2COc3ccccc3C2)cc1 (stereo unspecified) | . | . | 12%[59 µM] | 6% | . | .
CCN1CCN(c2ccc(S(=O)(=O)N3CCCCC3)cc2NC(=O)/C=C/c2ccc(F)cc2)CC1 | 3 | 1% | 1.3µM* | -7% | -1% | .
CC1CCN(S(=O)(=O)c2ccc3c(c2)CCN3C(=O)Nc2ccc(Br)cc2F)CC1 | . | . | 14%[59 µM] | -5% | . | .
COc1ccccc1CNC(=O)CC(NS(=O)(=O)c1ccc(C)cc1)c1ccco1 (stereo unspecified) | 0 | -2% | -38% | ? | 27µM* | 3%
COC(=O)c1nn2c(C(F)(F)F)cc(-c3ccc(Br)o3)nc2c1Br | 2 | 1% | 45µM* | -21% | -17% | 6%
COC(=O)c1c(NC(=O)C2c3ccccc3Oc3ccccc32)sc2c1CCC(C(C)(C)C)C2 (stereo unspecified) | . | . | -35%[59 µM] | -28% | . | .
COc1ccc(CN(C)C(=O)Cn2cc(C)c(=O)[nH]c2=O)cc1OC | 1 | . | . | -27% | 27µM* | .
COc1ccc(CCNC(=O)c2ccc(Cn3c(=O)[nH]c4cc(OC)c(OC)cc4c3=O)cc2)cc1OC | . | . | 1%[59 µM] | -12% | . | .
COc1ccc(C(=O)NCCn2cc(SCc3cc(C)ccc3C)c3ccccc32)cc1 | . | . | 13%[59 µM] | 5% | . | .
CC(=O)N[C@H]1[C@H](O[C@@H]2c3ccc(c(Cl)c3)Oc3cc4cc(c3O[C@@H]3O[C@H](CO)[C@@H](O)[C@H](O)C3C)Oc3ccc(cc3Cl)C[C@H]3NC(=O)[C@@H](N)c5ccc(O)c(c5)Oc5cc(O)cc(c5)[C@H](NC3=O)C(=O)N[C@H]4C(=O)N[C@H]3C(=O)N[C@@H]2C(=O)N[C@@H](C(=O)O)c2cc(O)cc(O[C@H]4O[C@H](CO)[C@@H](O)C(O)[C@@H]4O)c2-c2cc3ccc2O)O[C@H](CO)[C@@H](O)[C@@H]1O (stereo partly specified) | . | . | 7%[5.15 µM] | -7% | . | -22%
CN(C)S(=O)(=O)N1CCC(Oc2cccc(C(=O)NC3CCCCC3)c2)CC1 | -1 | -2% | 3% | ? | 15µM* | 15%
Cc1ccc(CNC(=O)c2ccc(N3CCC4(CC3)CC(c3cccc(Br)c3)=NO4)c([N+](=O)[O-])c2)cc1 | -4 | 1% | 7%[2.33 µM] | -13% | -7% | .
O=C(c1cc2cc(F)ccc2[nH]1)N1CCc2ccccc21 | 0 | 0% | -6% | 9% | 0% | 12%
CCOc1c(O)ccc(/C=C2\SC(=S)NC2=O)c1[N+](=O)[O-] | -1 | -2% | 14µM* | ? | 30µM* | 11µM*
COc1ccc(C(CC(=O)O)NS(=O)(=O)c2ccc3c(c2)N(C(C)=O)CC(C)O3)cc1 (stereo unspecified) | -1 | -1% | 8% | -13% | 27µM* | 6%
CN(CC(=O)Nc1cccc(F)c1)C(=O)/C=C/c1cn(Cc2ccccc2)nc1-c1cccnc1 | -3 | -8% | 50µM* | -6% | 3% | .
CC(S)C(=O)NCC(=O)O (stereo unspecified) | . | . | 23%[59 µM] | 1% | . | -19%
CCCSCCCNC(=O)C1CCN(C(=O)c2cnn(-c3ccccc3)c2-n2cccc2)CC1 | . | . | -8%[59 µM] | 6% | . | .
CS/C(=C\[N+](=O)[O-])Nc1ccc(Cl)cc1 | 1 | 0% | 11µM* | -6% | -1% | 3%
CN(C)CCOC(=O)C12CC3CC(C1)CC(C(=O)OCCN(C)C)(C3)C2 | -3 | 1% | 56µM* | 14% | 1% | 21%
COCCn1c(=O)c(-c2ccccc2)nc2cnc(N3CCN(C)CC3)nc21 | . | . | -1%[0.501 µM] | -6% | . | 9%
CCCc1ccc(C(=O)NNc2ccccc2F)cc1 | -1 | 1% | 56µM* | -16% | -4% | 2%
CS/C(Nc1cc(Cl)ccc1Cl)=C(/C#N)C(=O)c1ccco1 | -4 | 0% | 14µM* | ? | -19% | 18%
SMILES | CCT modulator | Mm-Cpn inhibitor | G9a block | VDR inh | PLK1 PBD block | Sfp PPTase inh
COc1cc2c(cc1OC)CN(C(=O)c1cccs1)CC2 | -3 | -2% | 5%[59 µM] | 10% | ? | -25%
O=S1(=O)N=C(Nc2nncs2)c2ccccc21 | 1 | -2% | 2µM* | -24% | 24µM* | 50µM*
O=C(Nc1ccc(F)c(Cl)c1)N1CCC(CN2CCOCC2)CC1 | . | . | -6%[59 µM] | 8% | . | .
COc1ccc(COC(=O)N/N=C2/C[C@@H](O)[C@@H](O)[C@@H]3[C@H]4C(=O)N(c5ccc(F)cc5F)C(=O)[C@@H]4CC[C@H]23)cc1 | . | . | . | . | . | 13%
Cc1ccc(/C=C2\SC(N3CCN(C(c4ccccc4)c4ccccc4)CC3)=NC2=O)o1 | 0 | -1% | 4.5µM* | ? | -10% | 4µM*
Cn1c(=O)n(Cc2ccccc2)c(=O)c2c1nc1n2CCCN1CCc1ccccc1 | 0 | -1% | 50µM* | -5% | -11% | -7%
CN(C)c1ccc(/C(=N\O)C(F)(F)F)cc1 | -2 | 1% | -8%[59 µM] | -12% | -7% | 4%
O=[N+]([O-])c1ccc(N/N=C/c2sc(N3CCOCC3)nc2-c2ccccc2)c(S(=O)(=O)Nc2ccc(Cl)cc2)c1 | 1 | -8% | 40µM* | -3% | 16% | -14%
CN(C)c1ccc(CNC(=O)c2cc(S(=O)(=O)N3CCOCC3)cn2C)cc1 | -1 | 0% | 40µM* | 11% | -4% | 27%
COc1cc(/C=C2/C(=O)NN(c3cccc(C)c3)C2=O)ccc1OC(=O)c1ccco1 | -1 | 0% | ? | 50µM* | 3µM* | 45µM*
COCCOC(=O)c1c(C)n(C)c2ccc(OC(=O)c3c(OC)cccc3OC)cc12 | 2 | -16% | 8.9µM* | ? | 9.5µM* | 28µM*
CC(=O)N1CCC[C@@]2(CCN(C(c3ccccc3)c3ccccc3)C2)C1 | . | . | -1%[12.7 µM] | -18% | . | 18%
COc1ccc(C2=C(N3CCN(c4cc(C)ccc4C)CC3)c3ccccc3C2=O)cc1 | . | . | 5µM* | 3% | . | .
COC(=O)c1ccccc1NC(=O)NCc1ccccc1 | -1 | 3% | 10%[59 µM] | 18% | -3% | 18%
CCOC(=O)Cc1csc(NS(=O)(=O)c2ccc(Cl)cc2)n1 | -2 | 0% | 18%[59 µM] | -17% | 2% | 16%
O=C1Cc2cc(NS(=O)(=O)c3ccc(Cl)cc3)cc3c2N1CCC3 | 1 | 1% | 4% | -6% | -3% | .
Cc1c(Cc2ccc3c(c2)OCO3)sc(NC(=O)C2CC2)c1C(N)=O | 2 | -1% | 3.5µM* | 50µM* | 3.8µM* | 20µM*
Cc1cnc(CNc2nc(-c3ccc(N(C)C)cc3)nc3ccccc23)cn1 | . | . | . | -19% | . | -20%
Cc1ccc(CNc2ccc3c(c2)nc(C)n3C)cc1 | 2 | -1% | 25µM* | 19% | -13% | -7%
Cc1ccc(C(=O)CSc2nnc(-c3ccco3)n2CC2CCCO2)cc1 (stereo unspecified) | 0 | -2% | 11µM* | -10% | -20% | ?
O=C(NCc1cccc(Cl)c1)c1ccc2nc[nH]c2c1 | 2 | 1% | 17%[59 µM] | 19% | -5% | 13%

Bioassay records: PubChem, National Center for Advancing Translational Sciences (NCATS)
